Measured values taken from PubChem BioAssay (NCATS).
Where “and” joins values, the source holds several entries; their conditions need not be identical. Equal entries are not always repeated. Inconclusive results are not listed. Entries that show only a call come without a potency. Calls of active or inactive are those of the source. Unless noted, calls follow the shape of the dose curve; as a rule, active = well fitted curve in the direction sought with a large enough effect; inconclusive = small, poorly fitted or top-dose-only effect, or another doubt; inactive = no such curve, though single readings can be large; an effect the other way counts as inactive or inconclusive.

Assays:
[1] = target: Vitamin D3 receptor (Homo sapiens) (UniProt P11473); experiment: qHTS assay for small molecule antagonists of vitamin D receptor signaling (AID 588541; calls by dose curve;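 also: receptor activated by calcitriol during compound treatment; series mostly up to about 77 µM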)
How it was run: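 VDR-UAS-bla HEK293T cells (2000/well, 2% charcoal-stripped FBS) were treated with titrated compounds plus 1-alpha,25-dihydroxyvitamin D3 (50 nM or 3 nM final) for 16 h at 37 C. CCF4 beta-lactamase fluorescence was read; Hill fits gave IC50.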

[2] = target: Thyroid hormone receptor beta (Homo sapiens) (UniProt P10828); experiment: qHTS assay for small molecule agonists of thyroid hormone receptor beta signaling (AID 588545; calls by dose curve)
How it was run: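 Beta-lactamase reporter activity under TR response element control is measured in HEK 293 cells after 18 hrs compound exposure. Signal is ratiometric CCF4 fluorescence, 460/530 nm.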

[3] = qHTS assay for small molecule antagonists of retinoid X receptor alpha signaling (AID 588546; active = well fitted inhibition curve with a large enough effect in the signal ratio, with a control signal flat, not every such curve was filed as active; the % refers to the signal ratio; also: potency is read from the fitted curve at half-maximal effect;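 as to max response: cells stimulated with 9-cis-retinoic acid as agonist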); details: HEK293T RXRa-UAS-bla, beta-lactamase ratio, antagonist mode; measured here: W530 green channel, cytotoxicity proxy
How it was run: (§1)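 Beta-lactamase reporter inhibition, read as CCF4 fluorescence ratio (ex 405, em 460/530 nm) after 2 h at RT. HEK293T UAS-bla cells, 2500/well, were stimulated with 9-cis-RA at 500 or 100 nM final alongside test compound for 18 h at 37 C.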

[4] = target: Retinoic acid receptor RXR-alpha (Homo sapiens) (UniProt P19793); experiment: as above; details: HEK293T RXRa-UAS-bla, beta-lactamase ratio, antagonist mode
How it was run: as §1

[5] = target: Voltage-gated inwardly rectifying potassium channel KCNH2 (Homo sapiens) (UniProt Q12809); experiment: qHTS Assay for Small Molecule Inhibitors of the Human hERG Channel Activity (AID 588834);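 also: lower thallium flux fluorescence means stronger hERG block; nearly all actives have a fitted effect of over 50% in size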; also: potency is read from the fitted curve at half-maximal effect
How it was run: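 U2OS cells transduced with hERG via BacMam (MOI ~100), plated 2000/well, loaded with FluxOR thallium dye, compound ~10 min, then stimulation buffer; fluorescence decrease read kinetically; AC50 from Hill fits.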

[6] = target: Luciferin 4-monooxygenase (Photinus pyralis) (UniProt P08659); experiment: Biochemical firefly luciferase enzyme assay for NPC (AID 624030);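 also: purified P. pyralis luciferase at 10 nM with luciferin and ATP substrate; series mostly up to about 59 µM; nearly all actives have a fitted effect of over 70% in size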
How it was run: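 Counter-screen for direct inhibition of the luciferase enzyme by approved-drug library compounds, run at 10 nM enzyme in 50 mM Tris acetate (final). Luminescence was read within 5 min of enzyme-buffer addition and normalized to PTC124 versus DMSO (0%).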

[7] = S16 Schwann cell viability assay (CellTiter-Glo assay) (AID 624031);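 also: cellular ATP luminescence as a viability measure; series mostly up to about 58 µM; nearly all actives have a fitted effect of over 70% in size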
How it was run: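 Native S16 rat Schwann cells, 500-750 cells/well in DMEM with 10% FBS, dosed with compound after overnight culture and incubated 24h at 37 degree Celsius/5% CO2. Viability by CellTiter-Glo luminescence; % activity normalized to no-cell wells and DMSO-treated cells.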

[8] = target: Vitamin D3 receptor (Homo sapiens) (UniProt P11473); experiment: qHTS assay for small molecule agonists of vitamin D receptor signaling (AID 588543; calls by dose curve)
How it was run: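 GeneBLAzer VDR-UAS-bla HEK293T cells in 2% charcoal-stripped FBS medium were dosed with compound titrations for 16 h at 37 °C; CCF4 β-lactamase readout (405 nm ex, 460/530 nm em). EC50 and efficacy from Hill fits, normalized to 50 nM calcitriol (100%) and DMSO (0%).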

[9] = qHTS assay for small molecule agonists of retinoid X receptor alpha signaling (AID 588544); details: HEK293T RXRa-UAS-bla, beta-lactamase reporter, 18 h; 530 nm emission
[10] = target: Thyroid hormone receptor beta (Homo sapiens) (UniProt P10828); experiment: qHTS assay for small molecule antagonists of thyroid hormone receptor beta signaling (AID 588547; active = well fitted inhibition curve with a large enough effect in the signal ratio, with a control signal flat, not every such curve was filed as active; the % refers to the signal ratio;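 also: cells stimulated with 0.4 nM T3 agonist during compound exposure; series mostly up to about 77 µM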); details: TR-UAS-bla HEK293, beta-lactamase ratio, antagonist mode, 18 h
How it was run: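 TR-UAS-bla GripTite HEK293 cells in 2% charcoal/dextran FBS medium were preincubated 4 h at 37 C, given compound (0.59 nM to 92 uM) plus 0.4 nM T3 (final) for 18 h, then CCF4 for 2 h at RT; Hill fit gave IC50.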

Sequence of Retinoic acid receptor RXR-alpha (Homo sapiens) (P19793 whole entry, looked up): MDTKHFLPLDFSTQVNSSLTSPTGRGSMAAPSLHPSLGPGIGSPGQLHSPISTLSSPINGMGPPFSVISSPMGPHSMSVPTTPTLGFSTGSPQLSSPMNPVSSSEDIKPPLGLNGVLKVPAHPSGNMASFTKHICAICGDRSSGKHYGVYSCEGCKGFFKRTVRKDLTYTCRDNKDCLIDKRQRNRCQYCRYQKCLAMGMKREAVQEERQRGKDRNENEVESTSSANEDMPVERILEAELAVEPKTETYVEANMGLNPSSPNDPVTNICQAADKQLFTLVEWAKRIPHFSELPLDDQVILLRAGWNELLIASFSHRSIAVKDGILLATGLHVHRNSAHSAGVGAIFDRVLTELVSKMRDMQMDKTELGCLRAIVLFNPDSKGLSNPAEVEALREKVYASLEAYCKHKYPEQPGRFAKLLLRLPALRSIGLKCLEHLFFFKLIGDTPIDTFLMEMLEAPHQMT
Sequence of Vitamin D3 receptor (Homo sapiens) (P11473 whole entry, looked up): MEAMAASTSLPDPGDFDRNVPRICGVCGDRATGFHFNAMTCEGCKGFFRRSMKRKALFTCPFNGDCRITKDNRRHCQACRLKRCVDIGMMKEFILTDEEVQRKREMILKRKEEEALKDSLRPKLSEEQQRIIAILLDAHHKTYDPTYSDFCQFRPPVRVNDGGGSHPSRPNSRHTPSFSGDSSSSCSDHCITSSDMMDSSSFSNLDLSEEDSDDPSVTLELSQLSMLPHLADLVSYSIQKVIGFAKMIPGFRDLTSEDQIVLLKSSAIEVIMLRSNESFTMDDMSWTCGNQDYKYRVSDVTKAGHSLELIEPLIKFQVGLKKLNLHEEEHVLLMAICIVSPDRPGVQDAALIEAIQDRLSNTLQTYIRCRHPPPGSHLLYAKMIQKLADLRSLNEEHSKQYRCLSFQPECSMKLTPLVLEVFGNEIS
Sequence of Luciferin 4-monooxygenase (Photinus pyralis) (P08659 whole entry, looked up): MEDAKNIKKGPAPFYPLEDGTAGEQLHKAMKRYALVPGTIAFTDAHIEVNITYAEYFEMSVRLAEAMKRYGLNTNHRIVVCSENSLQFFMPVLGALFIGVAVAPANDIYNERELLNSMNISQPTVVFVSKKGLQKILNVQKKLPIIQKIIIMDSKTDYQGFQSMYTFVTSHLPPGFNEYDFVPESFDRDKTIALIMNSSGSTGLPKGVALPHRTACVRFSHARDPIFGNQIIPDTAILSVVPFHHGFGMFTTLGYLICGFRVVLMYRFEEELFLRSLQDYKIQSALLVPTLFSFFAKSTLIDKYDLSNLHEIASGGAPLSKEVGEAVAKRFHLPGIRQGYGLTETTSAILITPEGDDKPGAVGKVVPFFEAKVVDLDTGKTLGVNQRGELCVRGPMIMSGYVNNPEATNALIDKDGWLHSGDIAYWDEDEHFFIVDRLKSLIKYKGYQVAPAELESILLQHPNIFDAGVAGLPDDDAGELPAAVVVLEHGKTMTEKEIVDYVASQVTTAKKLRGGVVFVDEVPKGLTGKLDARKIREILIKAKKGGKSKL
Sequence of Thyroid hormone receptor beta (Homo sapiens) (P10828 whole entry, looked up): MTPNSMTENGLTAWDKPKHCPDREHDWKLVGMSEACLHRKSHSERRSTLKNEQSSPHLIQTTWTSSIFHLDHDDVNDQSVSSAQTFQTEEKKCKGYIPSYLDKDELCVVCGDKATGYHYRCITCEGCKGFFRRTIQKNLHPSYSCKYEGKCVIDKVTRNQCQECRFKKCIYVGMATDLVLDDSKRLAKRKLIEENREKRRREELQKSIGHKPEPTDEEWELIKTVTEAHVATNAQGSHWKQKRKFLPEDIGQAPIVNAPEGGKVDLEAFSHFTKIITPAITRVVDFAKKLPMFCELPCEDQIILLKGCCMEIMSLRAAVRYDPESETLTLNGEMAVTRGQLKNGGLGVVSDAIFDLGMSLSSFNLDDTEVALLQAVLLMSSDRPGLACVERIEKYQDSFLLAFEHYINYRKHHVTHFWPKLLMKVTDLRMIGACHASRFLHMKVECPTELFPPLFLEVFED
Sequence of Voltage-gated inwardly rectifying potassium channel KCNH2 (Homo sapiens) (Q12809 whole entry, looked up): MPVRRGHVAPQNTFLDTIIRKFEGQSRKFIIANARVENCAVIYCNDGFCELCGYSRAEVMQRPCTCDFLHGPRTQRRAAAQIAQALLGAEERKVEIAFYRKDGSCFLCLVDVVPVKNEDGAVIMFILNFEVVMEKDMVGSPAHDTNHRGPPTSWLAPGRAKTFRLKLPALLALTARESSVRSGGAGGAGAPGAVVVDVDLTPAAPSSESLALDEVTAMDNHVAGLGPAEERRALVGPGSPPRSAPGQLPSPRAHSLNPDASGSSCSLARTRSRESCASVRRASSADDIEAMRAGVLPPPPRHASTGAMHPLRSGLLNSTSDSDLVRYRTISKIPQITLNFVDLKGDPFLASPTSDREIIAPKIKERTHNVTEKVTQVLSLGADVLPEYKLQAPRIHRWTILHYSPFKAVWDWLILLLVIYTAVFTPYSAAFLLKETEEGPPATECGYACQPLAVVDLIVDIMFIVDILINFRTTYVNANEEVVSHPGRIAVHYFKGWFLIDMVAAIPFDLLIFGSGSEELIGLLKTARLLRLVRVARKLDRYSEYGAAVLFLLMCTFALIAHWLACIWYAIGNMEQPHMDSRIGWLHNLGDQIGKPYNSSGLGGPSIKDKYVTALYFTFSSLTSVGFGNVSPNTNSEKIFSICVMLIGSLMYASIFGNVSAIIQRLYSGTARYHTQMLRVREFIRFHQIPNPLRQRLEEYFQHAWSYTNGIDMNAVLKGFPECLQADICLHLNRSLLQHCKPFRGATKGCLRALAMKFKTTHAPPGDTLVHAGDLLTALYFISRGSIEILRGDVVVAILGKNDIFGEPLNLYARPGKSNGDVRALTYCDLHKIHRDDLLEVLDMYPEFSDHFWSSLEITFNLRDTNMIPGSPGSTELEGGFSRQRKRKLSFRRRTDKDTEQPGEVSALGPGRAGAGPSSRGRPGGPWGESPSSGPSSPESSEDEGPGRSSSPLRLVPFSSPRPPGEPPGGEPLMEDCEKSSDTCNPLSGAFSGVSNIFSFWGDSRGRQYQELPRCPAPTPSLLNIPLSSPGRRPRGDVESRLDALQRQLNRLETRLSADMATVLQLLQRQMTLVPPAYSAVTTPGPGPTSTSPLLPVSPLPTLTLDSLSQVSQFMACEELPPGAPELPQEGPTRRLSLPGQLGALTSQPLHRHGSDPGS

Compound: C[C@H]1C[C@H]2[C@@H]3CCC4=CC(=O)C=C[C@]4(C)[C@@]3(F)[C@@H](O)C[C@]2(C)[C@@]1(O)C(=O)CO
- outcome [1]: inactive
- outcome [2]: inactive
- max response [3]: 8.66%
- max response [4]: -12.7% (inactive)
- Potency [5]: inactive
- Potency [6]: inactive
- Potency [7]: inactive

Compound: COc1ccc(C[C@H](N)C(=O)N[C@H]2[C@@H](O)[C@H](n3cnc4c(N(C)C)ncnc43)O[C@@H]2CO)cc1
- Potency [5]: inactive

Compound: CC(C)=O
- outcome [1]: inactive
- outcome [8]: inactive
- max response [9]: 9.06%
- outcome [2]: inactive
- max response [3]: 9.42%
- max response [4]: 3.03% (inactive)
- activity change % (negative = inhibition) [10]: -5.42% (inactive)
- Potency [5]: inactive
- Potency [6]: inactive
- Potency [7]: inactive

Compound: CC[C@@H](C(=O)O)[C@@H]1O[C@@H]([C@@H](C)[C@H](O)[C@H](C)C(=O)[C@H](CC)[C@H]2O[C@]3(C=C[C@@H](O)[C@]4(CC[C@@](C)([C@H]5CC[C@](O)(CC)[C@H](C)O5)O4)O3)[C@H](C)C[C@@H]2C)[C@@H](C)C[C@@H]1C
- Potency [5]: inactive

Compound: CC[C@@H](C(=O)[C@@H](C)[C@@H](O)[C@H](C)CCc1ccc(C)c(O)c1C(=O)O)[C@H]1O[C@](CC)([C@H]2CC[C@](O)(CC)[C@H](C)O2)C[C@@H]1C
- Potency [5]: inactive

Compound: CCOC(C)=O
- outcome [1]: inactive
- outcome [8]: inactive
- max response [9]: -19.8%
- outcome [2]: inactive
- activity change % (negative = inhibition) [10]: -2.37% (inactive)
- Potency [5]: inactive
- Potency [6]: inactive
- Potency [7]: inactive

Compound: CCOc1ccc2c(c1)C(C)=CC(C)(C)N2
- outcome [2]: inactive
- activity change % (negative = inhibition) [10]: 8.54% (inactive)
- Potency [5]: inactive
- Potency [6]: inactive
- Potency [7]: inactive

Compound: CC(=O)O[C@]1(C(C)=O)CC[C@H]2[C@@H]3CCC4=CC(=O)CC[C@]4(C)[C@@]3(F)[C@@H](O)C[C@@]21C
- Potency [5]: inactive

Compound: CC(C)(C)NC(=O)[C@@H]1C[C@@H]2CCCC[C@@H]2CN1C[C@@H](O)[C@H](Cc1ccccc1)NC(=O)[C@H](CC(N)=O)NC(=O)c1ccc2ccccc2n1
- outcome [1]: inactive
- outcome [2]: inactive
- max response [3]: 9.91%
- Potency [4]: 22.4 µM (active)
- Potency [5]: 35.5 µM (active)
- Potency [6]: inactive
- Potency [7]: inactive

Compound: CCc1ccc2c(c1)N(CC(C)CN(C)C)c1ccccc1S2 (stereo not given)
- Potency [5]: 7.94 µM (active)

Compound: CCC(=O)O[C@@H]1CC(=O)O[C@H](C)C/C=C/C=C/[C@H](O)[C@H](C)C[C@H](CC=O)[C@H](O[C@@H]2O[C@H](C)[C@@H](O[C@H]3C[C@@](C)(O)[C@@H](OC(=O)CC)[C@H](C)O3)[C@H](N(C)C)[C@H]2O)[C@H]1OC
- Potency [5]: inactive

Compound: O=C(O)CN(CCN(CC(=O)O)CC(=O)O)CC(=O)O
- max response [9]: -4.26% and -8.64%
- max response [3]: -5.66% and -2.36%
- max response [4]: -4.8% (inactive) and -20.2% (inactive)
- Potency [6]: inactive
- Potency [7]: inactive

Compound: CC1=CCC(C(C)(C)O)CC1 (stereo not given)
- outcome [1]: inactive
- outcome [8]: inactive
- max response [9]: -10.8%
- outcome [2]: inactive
- max response [3]: 1.88%
- max response [4]: -18.6% (inactive)
- activity change % (negative = inhibition) [10]: -18.4% (inactive)
- Potency [5]: inactive
- Potency [6]: inactive
- Potency [7]: inactive

Compound: CCCCC/C=C\C/C=C\CCCCCCCC(=O)O
- outcome [1]: inactive
- outcome [8]: inactive
- max response [9]: -2.55%
- outcome [2]: inactive
- max response [3]: 2.1%
- max response [4]: 12.5% (inactive)
- activity change % (negative = inhibition) [10]: 8.73% (inactive) and 0.41% (inactive)
- Potency [5]: inactive
- Potency [6]: inactive

Compound: CCCCC(CC)COC(=O)CC(C(=O)OCC(CC)CCCC)S(=O)(=O)O (stereo not given)
- outcome [8]: inactive
- outcome [2]: inactive
- activity change % (negative = inhibition) [10]: -5.51% (inactive)
- Potency [7]: inactive

Compound: C=C[C@]1(C)C[C@@H](OC(=O)CSC(C)(C)CNC(=O)[C@H](N)C(C)C)[C@]2(C)[C@H](C)CC[C@]3(CCC(=O)[C@H]32)[C@@H](C)[C@@H]1O
- Potency [5]: 7.08 µM (active)

Compound: CCCCCCCC/C=C\CCCCCCCC(=O)O
- max response [9]: -22.4% and -10.3%
- outcome [2]: inactive
- max response [3]: -6.26% and -12.6%
- max response [4]: 31.8% (inactive) and 3.81% (inactive)
- activity change % (negative = inhibition) [10]: -12.5% (inactive)
- Potency [5]: inactive
- Potency [6]: inactive
- Potency [7]: inactive

Compound: Cc1ccccc1
- outcome [1]: inactive
- outcome [8]: inactive
- max response [9]: -1.14% and 7.93%
- outcome [2]: inactive
- max response [3]: -4.05% and 9.42%
- max response [4]: -5.8% (inactive) and 14.2% (inactive)
- Potency [5]: inactive
- Potency [6]: inactive
- Potency [7]: inactive

Compound: CC(C)NCC1CCc2cc(CO)c([N+](=O)[O-])cc2N1 (stereo not given)
- Potency [5]: inactive

Compound: O=CCCCC=O
- outcome [1]: inactive
- outcome [8]: inactive
- max response [9]: 18.3%
- outcome [2]: inactive
- max response [3]: -9.66%
- max response [4]: 27.6% (inactive)
- activity change % (negative = inhibition) [10]: 0.64% (inactive)
- Potency [5]: inactive
- Potency [6]: inactive
- Potency [7]: inactive

Compound: CC1=C2[C@@H]([C@H](C)CC[C@H]2/C=C(\C)C(=O)O)[C@H](O)C1
- max response [9]: 29.1%
- outcome [2]: inactive
- max response [3]: 6.79%
- max response [4]: -2.22% (inactive)
- Potency [5]: inactive
